Screening data as filed in PubChem.
Shiga toxin inh: inhibitors of Shiga toxin in Vero cells; 290,000 compounds, 9.2% hits; inhibition, % at 38.7 µM; Vero cells, Shiga toxin protein synthesis inhibition reporter; in the data active means inhibition mostly above about 28%, no sharp cut-off; inactive means mostly below about 43%; further: 0% is about no effect
Sm TGR inh: inhibitors of Schistosoma mansoni thioredoxin glutathione reductase; purified TGR, DTNB reduction, TNB absorbance 405 nm; Potency, µM (titrated, usually from 114 µM), for the others: at the top dose activity change, negative = inhibition, most hits filed as inhibitors; AID 485364; 360,000 compounds, 3% hits; further: potency means the concentration at half of the fitted maximal effect; on the % scale 0 is the no-effect control and ±100 the full control effect; nearly all actives have a fitted effect of over 60% in size
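TGR 20 nM + NADPH 100 uM (dispensed conc.), cpd preinc 15 min RT; start with NADPH (500 uM addition) then DTNB (15 mM addition). Kinetic TNB absorbance, 405 nm filter. Four-parameter Hill fit across titration.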
LmPK inh: LmPK (Leishmania mexicana) enzyme inhibition. Q27686. purified LmPK, Kinase-Glo ATP luminescence, 1 h. Potency, µM (highest dose often 57.5 µM), inactives show at the highest dose activity change, negative = inhibition, most hits filed as inhibitors. 290,000 compounds, 0.37% hits; further: potency means the concentration at half of the fitted maximal effect; on the % scale 0 is the no-effect control and ±100 the full control effect
Target sequence (Q27686 whole entry, looked up): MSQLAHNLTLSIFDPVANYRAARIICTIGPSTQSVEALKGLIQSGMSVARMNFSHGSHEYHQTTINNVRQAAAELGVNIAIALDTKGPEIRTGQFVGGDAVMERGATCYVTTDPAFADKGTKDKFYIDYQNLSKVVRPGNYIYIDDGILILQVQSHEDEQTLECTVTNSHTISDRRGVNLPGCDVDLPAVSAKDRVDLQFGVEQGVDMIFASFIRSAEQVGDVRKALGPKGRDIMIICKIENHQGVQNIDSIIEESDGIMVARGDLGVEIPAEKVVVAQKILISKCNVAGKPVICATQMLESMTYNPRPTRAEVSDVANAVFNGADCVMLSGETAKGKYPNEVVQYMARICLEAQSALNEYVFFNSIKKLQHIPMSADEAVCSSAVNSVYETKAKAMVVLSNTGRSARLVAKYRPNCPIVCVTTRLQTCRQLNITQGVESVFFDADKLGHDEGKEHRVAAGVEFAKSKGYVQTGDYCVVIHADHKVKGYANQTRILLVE
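Kinase-Glo luminescence read after 1 h RT reaction of 0.1 nM LmPK with 0.5 mM PEP and 0.1 mM ADP. Activity scaled between uninhibited and enzyme-free controls.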
Tb PYK inh: inhibitors of Trypanosoma brucei pyruvate kinase; TbPYK enzyme, Kinase-Glo Plus ATP luminescence, 45 min; Potency, µM (top dose mostly 76.8 µM), for the others: at the highest dose activity, negative = inhibition, hits mostly inhibitors; 410,000 compounds, 0.12% hits; AID 624173; further: potency means the concentration at half of the fitted maximal effect; on the % scale 0 is the no-effect control and ±100 the full control effect; nearly all actives have a fitted effect of over 50% in size
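Quantitative HTS: titrated library compounds versus trypanosomal pyruvate kinase in TEA buffer (pH 7.2) containing KCl, MgCl2, BSA and Tween-20. Reactions were initiated with ADP, 130 uM final. Kinase-Glo Plus luminescence was read after 45 min at RT.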
Giardia FBPA inh: inhibitors of Giardia lamblia fructose-1,6-bisphosphate aldolase; purified Giardia FBPA; Potency, µM (series often up to 59.6 µM), for inactives: top-dose activity, negative = inhibition, hits mostly inhibitors; 290,000 compounds, 0.71% hits; further: potency means the concentration at half of the fitted maximal effect; on the % scale 0 is the no-effect control and ±100 the full control effect; nearly all actives have a fitted effect of over 55% in size
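Giardia FBPA (40 nM reagent) was preincubated 10 min at RT with compound (up to 57.5 uM final), then substrate plus GAPDH/TPI/NAD/arsenate coupling system with diaphorase/resazurin was added; resorufin fluorescence (525/598 nm) was read after 20 min.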
CHX counter: affects cycloheximide protein synthesis inhibition readout, counter-screen; cell reporter, cycloheximide protein synthesis inhibition counterscreen; max response, %; 300,000 compounds, 12% hits; AID 2314; in the data active means max response mostly above about 13%, no sharp cut-off; inactive means mostly below about 14%; further: read at 38.3 µM for the half of the compounds with a filed dose; 0% is about no effect
* = called active by the depositor; ! = not active in a repeat; [ ] = another dose, or the depositor's remark. The full list was thinned out, with hits kept by preference. Unless noted, the call rests on the fitted dose curve; in most records, active means well fitted curve in the direction sought with a large enough effect; inconclusive means small, poorly fitted or top-dose-only effect, or another doubt; inactive means no such curve, though single readings can be large; an effect the other way counts as inactive or inconclusive.

Cc1ccc(OCC(=O)NC2CCCC2)c(C)c1 was read as Shiga toxin inh 42, Sm TGR inh -26%, LmPK inh -2%, Tb PYK inh 4%, Giardia FBPA inh 0% and CHX counter 36*.
`Cc1nc(CSc2ccc(Br)cc2)cs1` gave Shiga toxin inh 49*, Sm TGR inh -3%, LmPK inh 0%, Tb PYK inh 0%, Giardia FBPA inh -1% and CHX counter 23*.
`O=C(Cc1cccc([N+](=O)[O-])c1)Nc1ccc(C(=O)N2CCCCC2)cc1` gave Tb PYK inh -5%.
COc1ccccc1S(=O)Cc1ccc(C(=O)NC2CCCC2)o1 (configuration not stated) was read as Shiga toxin inh -18, Sm TGR inh -7%, LmPK inh 8%, Tb PYK inh -25%, Giardia FBPA inh -1% and CHX counter -5.
Screening COc1ccc(NC(=O)NC2CCCCCCC2)cc1 returned Shiga toxin inh 61*, Sm TGR inh 7%, LmPK inh 1%, Tb PYK inh -5%, Giardia FBPA inh -11% and CHX counter 45*.
`COc1ccc(N2C(=O)c3ccccc3NC23CCCCC3)cc1` gave Shiga toxin inh 52, Sm TGR inh -2%, LmPK inh inconclusive, Tb PYK inh -4%, Giardia FBPA inh -1% and CHX counter 26*.
`O=C1OCc2ccc(NC(=O)c3c(F)cccc3Cl)cc21` gave Shiga toxin inh 30, Sm TGR inh 1%, LmPK inh -5%, Tb PYK inh 3% and CHX counter 17*.
For Cc1ccccc1NC(=O)CC1SCCNC1=O (configuration not stated) the results were Shiga toxin inh 15, Sm TGR inh 0%, LmPK inh 5%, Tb PYK inh 6%, Giardia FBPA inh -1% and CHX counter 0.
CC(C)OC(=O)CC12CN(C)CC(CC(=O)OC(C)C)(CN(C)C1)C2=O was read as Shiga toxin inh 40, Sm TGR inh 18%, LmPK inh -1%, Tb PYK inh 4%, Giardia FBPA inh 2% and CHX counter 35*.
COc1ccc(CNC(=O)C2COc3ccccc3O2)cc1 (configuration not stated) was read as Shiga toxin inh 39*, Sm TGR inh -24%, LmPK inh -1%, Tb PYK inh 0%, Giardia FBPA inh -1% and CHX counter 29*.
For O=C1NC(=O)/C(=C\c2ccc(OCc3cccc(C(=O)O)c3)c(Cl)c2)N1 the results were Shiga toxin inh 161*, Sm TGR inh -4%, LmPK inh -6%, Tb PYK inh 1%, Giardia FBPA inh 24% and CHX counter 81*.
Screening O/N=C/c1ccc2ccccc2n1 returned Shiga toxin inh 106*, Sm TGR inh -3%, LmPK inh -2%, Tb PYK inh -2%, Giardia FBPA inh 0% and CHX counter 50*.
`CCN(CC)N=Nc1ccc(S(=O)(=O)Nc2nc(C)cc(C)n2)cc1` gave Shiga toxin inh -8, Sm TGR inh 11µM*!, LmPK inh 4%, Tb PYK inh 0%, Giardia FBPA inh -5% and CHX counter -4.
For Cc1nc(NC(=S)NC(=O)c2cccs2)ccc1Br the results were Shiga toxin inh 32*, Sm TGR inh -6%, LmPK inh 5%, Tb PYK inh -6%, Giardia FBPA inh 0% and CHX counter 31*.
`COc1ccc(CNC(=O)C2CSCCS2)cc1` (configuration not stated) gave Shiga toxin inh 31, Sm TGR inh 2%, LmPK inh -9%, Tb PYK inh 1%, Giardia FBPA inh 2% and CHX counter 24*.
`COC(=O)c1cc2oc(C)cc2n1CC(=O)Nc1ccc(C(C)C)cc1` gave Sm TGR inh -27% and Tb PYK inh -10%.
O=C(CCNC(=O)c1ccc([N+](=O)[O-])cc1)Nc1cccc(S(=O)(=O)N2CCCCCC2)c1 was read as Sm TGR inh 3% and Tb PYK inh 3%.
`N#CCC(=O)Nc1ccc(C(=O)OCC(=O)c2ccc3c(c2)OCCO3)cc1` gave Shiga toxin inh 68*, Sm TGR inh -4%, LmPK inh -8%, Tb PYK inh -14%, Giardia FBPA inh -1% and CHX counter 48*.
Screening CC1CC(OC(=O)c2ccccc2O)CC(C)(C)C1 (configuration not stated) returned Tb PYK inh 6% and Giardia FBPA inh 1%.
For CCC(C)(C)NC(=O)CN(C(=O)c1snc(C(N)=O)c1N)c1ccc2c(c1)OCCO2 the results were Shiga toxin inh 3, Sm TGR inh 1%, LmPK inh 2%, Tb PYK inh -10%, Giardia FBPA inh 1% and CHX counter -1.
Screening CC(=O)Nc1ccc(NC(=O)CCn2c(=S)oc3ccccc32)cc1 returned Shiga toxin inh 3, Sm TGR inh -9%, LmPK inh 2%, Tb PYK inh 0%, Giardia FBPA inh -2% and CHX counter -2.
`Cc1cccc(C(C)C)c1NC(=O)c1ccc2c(c1)CCN2S(C)(=O)=O` gave Sm TGR inh 0% and Tb PYK inh -4%.
`Cc1nc(-c2ccc(NC(=O)C3CCCCC3)cc2)cs1` gave Shiga toxin inh 137*, Sm TGR inh -2%, LmPK inh -1%, Tb PYK inh 4%, Giardia FBPA inh -1% and CHX counter 43*.
`Cc1c(Cl)cccc1NC(=O)Cn1c(CCC(=O)O)ccc1-c1cccs1` gave Sm TGR inh -26% and Tb PYK inh -11%.
For O=C(O)COc1ccc2c(c1)O/C(=C\c1cccs1)C2=O the results were Shiga toxin inh 5, Sm TGR inh 10%, LmPK inh -14%, Tb PYK inh -3%, Giardia FBPA inh 14% and CHX counter -1.
`COc1ccc(C(=O)/C=C/c2ccc(OC)cc2OC)c(O)c1` gave Shiga toxin inh 72*, Sm TGR inh 7%, LmPK inh -1%, Tb PYK inh -8%, Giardia FBPA inh -9% and CHX counter 43*.
For C(=N\n1cnnc1)/c1cn(-c2cccs2)nc1-c1ccccc1 the results were Shiga toxin inh 66*, Sm TGR inh -23%, LmPK inh 3%, Tb PYK inh 2%, Giardia FBPA inh -1% and CHX counter 37*.
COc1ccc(-c2nc(-c3ccc(NC(=O)c4ccc(Br)o4)cc3)no2)cc1OC was read as Shiga toxin inh 46*, Sm TGR inh -32%, LmPK inh -6%, Tb PYK inh -7%, Giardia FBPA inh -4% and CHX counter 29*.
For CO[C@@H]1[C@H](N(C)C(=O)c2ccccc2)C[C@H]2O[C@]1(C)n1c3ccccc3c3c4c(c5c6ccccc6n2c5c31)C(=O)NC4 the results were Tb PYK inh 0%.
